# According to the supplement of paper PMC8728848:
# The sample as a whole holds a higher share of the strongest signals than the screen did.
# B1: PILRa (Homo sapiens), Q9UKJ1 (protein)
# chain: MGRPLLLPLLPLLLPPAFLQPSGSTGSGPSYLYGVTQPKHLSASMGGSVEIPFSFYYPWELATAPDVRISWRRGHFHRQSFYSTRPPSIHKDYVNRLFLNWTEGQKSGFLRISNLQKQDQSVYFCRVELDTRSSGRQQWQSIEGTKLSITQAVTTTTQRPSSMTTTWRLSSTTTTTGLRVTQGKRRSDSWHISLETAVGVAVAVTVLGIMILGLICLLRWRRRKGQQRTKATTPAREPFQNTEEPYENIRNEGQNTDPKLNPKDDGIVYASLALSSSTSPRAPPSHRPLKSPQNETLYSVLKA
# How the values were obtained:
# Experiment in all cases: glycan array binding signal (z-score within array); higher = stronger binding
# Conditions in all cases: glycan notation: IUPAC condensed, linker removed
# [1] = molecular target: Fuc(a1-2)Gal(b1-3)GalNAc(b1-4)[Neu5Ac(a2-3)]Gal(b1-4)Glc
# Procedure, shortened: (§1)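 The binding signal is a Z-score computed within each array. Data were drawn from 3228 arrays in the Consortium for Functional Glycomics database, restricted to those with a known protein sequence. Scores were averaged over arrays of the same protein sequence at different concentrations or buffers, and over linkers, and negative values can be taken as non-binding.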
# [2] = molecular target: Fuc(a1-2)Gal(b1-3)[Fuc(a1-4)]GlcNAc(b1-2)Man(a1-3)[Fuc(a1-2)Gal(b1-3)[Fuc(a1-4)]GlcNAc(b1-2)Man(a1-6)]Man(b1-4)GlcNAc(b1-4)GlcNAc
# Procedure, shortened: as §1
# [3] = molecular target: Fuc(a1-2)Gal(b1-4)[Fuc(a1-3)]GlcNAc(b1-2)[Fuc(a1-2)Gal(b1-4)[Fuc(a1-3)]GlcNAc(b1-4)]Man(a1-3)[Fuc(a1-2)Gal(b1-4)[Fuc(a1-3)]GlcNAc(b1-2)Man(a1-6)]Man(b1-4)GlcNAc(b1-4)GlcNAc
# Procedure, shortened: as §1
# [4] = molecular target: Fuc(a1-2)Gal(b1-4)[Fuc(a1-3)]GlcNAc(b1-3)GalNAc
# Procedure, shortened: as §1
# [5] = molecular target: Fuc(a1-2)[Gal(a1-3)]Gal(b1-3)GlcNAc(b1-3)GalNAc
# Procedure, shortened: as §1
# [6] = molecular target: Fuc(a1-2)[Gal(a1-3)]Gal(b1-4)[Fuc(a1-3)]GlcNAc(b1-3)GalNAc
# Procedure, shortened: as §1
# [7] = molecular target: Fuc(a1-2)[GalNAc(a1-3)]Gal(b1-3)GalNAc(a1-3)[Fuc(a1-2)]Gal(b1-4)GlcNAc
# Procedure, shortened: as §1
# [8] = molecular target: Fuc(a1-2)[GalNAc(a1-3)]Gal(b1-3)GlcNAc(b1-3)GalNAc
# Procedure, shortened: as §1
# [9] = molecular target: Fuc(a1-2)[GalNAc(a1-3)]Gal(b1-4)GlcNAc(b1-3)GalNAc
# Procedure, shortened: as §1
# [10] = molecular target: Fuc(a1-2)[GalNAc(a1-3)]Gal(b1-4)[Fuc(a1-3)]GlcNAc(b1-3)GalNAc
# Procedure, shortened: as §1
# [11] = molecular target: Fuc(a1-3)[Gal(b1-4)]GlcNAc(b1-2)Man(a1-6)[Gal(b1-4)GlcNAc(b1-2)Man(a1-3)]Man(b1-4)GlcNAc(b1-4)GlcNAc
# Procedure, shortened: as §1
# [12] = molecular target: Fuc(a1-3)[Gal3S(b1-4)]GlcNAc6S
# Procedure, shortened: as §1
# [13] = molecular target: Fuc(a1-3)[GalNAc(b1-4)]GlcNAc
# Procedure, shortened: as §1
# [14] = molecular target: Gal(a1-3)Gal(b1-3)GlcNAc(b1-2)Man(a1-3)[Gal(a1-3)Gal(b1-3)GlcNAc(b1-2)Man(a1-6)]Man(b1-4)GlcNAc(b1-4)GlcNAc
# Procedure, shortened: as §1
# Gal(b1-2)Gal = molecular target: Gal(b1-2)Gal
# Procedure, shortened: as §1
# [15] = molecular target: Gal(b1-3)GlcNAc(b1-3)Gal(b1-3)GlcNAc
# Procedure, shortened: as §1
# [16] = molecular target: Gal(b1-3)GlcNAc(b1-6)Gal(b1-4)GlcNAc
# Procedure, shortened: as §1
# [17] = molecular target: Gal(b1-4)GlcNAc(b1-3)[GlcNAc(b1-6)]Gal(b1-4)GlcNAc
# Procedure, shortened: as §1
# Gal(b1-6)Gal = molecular target: Gal(b1-6)Gal
# Procedure, shortened: as §1
# Gal3S(b1-4)Glc6S = molecular target: Gal3S(b1-4)Glc6S
# Procedure, shortened: as §1
# Gal3S(b1-4)GlcNAc6S = molecular target: Gal3S(b1-4)GlcNAc6S
# Procedure, shortened: as §1
# [18] = molecular target: GalNAc(a1-3)GalNAc(a1-3)Gal(a1-4)Gal(b1-4)GlcNAc
# Procedure, shortened: as §1
# GalNAc(b1-3)Gal = molecular target: GalNAc(b1-3)Gal
# Procedure, shortened: as §1
# [19] = molecular target: GalNAc(b1-3)Gal(a1-4)Gal(b1-4)GlcNAc(b1-3)Gal(b1-4)Glc
# Procedure, shortened: as §1
# [20] = molecular target: GalNAc(b1-3)Gal(a1-6)Gal(b1-4)Glc
# Procedure, shortened: as §1
# GlcA(b1-3)GlcNAc = molecular target: GlcA(b1-3)GlcNAc
# Procedure, shortened: as §1
# [21] = molecular target: GlcNAc(a1-3)Gal(b1-4)GlcNAc
# Procedure, shortened: as §1
# [22] = molecular target: GlcNAc(b1-3)Gal(b1-4)GlcNAc(b1-3)Gal(b1-4)GlcNAc
# Procedure, shortened: as §1
# [23] = molecular target: GlcNAc(b1-4)[GlcNAc(b1-6)]GalNAc
# Procedure, shortened: as §1
# Man(a1-2)Man(a1-3)Man = molecular target: Man(a1-2)Man(a1-3)Man
# Procedure, shortened: as §1
binder,measurement,setting,value
B1,glycan array binding signal (z-score),[1],-0.102
same,glycan array binding signal (z-score),[2],4.38
same,glycan array binding signal (z-score),[3],4.02
same,glycan array binding signal (z-score),[4],5.45
same,glycan array binding signal (z-score),[5],0.023
same,glycan array binding signal (z-score),[6],3.41
same,glycan array binding signal (z-score),[7],-0.142
same,glycan array binding signal (z-score),[8],4.4
same,glycan array binding signal (z-score),[9],-0.194
same,glycan array binding signal (z-score),[10],9.37
same,glycan array binding signal (z-score),[11],-0.546
same,glycan array binding signal (z-score),[12],-0.051
same,glycan array binding signal (z-score),[13],-0.102
same,glycan array binding signal (z-score),[14],4.98
same,glycan array binding signal (z-score),Gal(b1-2)Gal,0.001
same,glycan array binding signal (z-score),[15],0.263
same,glycan array binding signal (z-score),[16],-0.136
same,glycan array binding signal (z-score),[17],-0.338
same,glycan array binding signal (z-score),Gal(b1-6)Gal,-0.177
same,glycan array binding signal (z-score),Gal3S(b1-4)Glc6S,0.618
same,glycan array binding signal (z-score),Gal3S(b1-4)GlcNAc6S,-0.01
same,glycan array binding signal (z-score),[18],-0.27
same,glycan array binding signal (z-score),GalNAc(b1-3)Gal,0.508
same,glycan array binding signal (z-score),[19],-0.169
same,glycan array binding signal (z-score),[20],-0.215
same,glycan array binding signal (z-score),GlcA(b1-3)GlcNAc,6.02
same,glycan array binding signal (z-score),[21],0.089
same,glycan array binding signal (z-score),[22],-0.259
same,glycan array binding signal (z-score),[23],-0.213
same,glycan array binding signal (z-score),Man(a1-2)Man(a1-3)Man,-0.144
